# From the antibiotic and cytotoxicity screens of Wong et al. (2023)
# Out of some 39,000 compounds screened, about 500 (1.3%) were called active. Many of the other results were omitted from the sample, so actives are more common in it than they were.
# Test system: S. aureus RN4220
# Assay: growth inhibition call (relative growth <= 0.2)
# Conditions: 50 µM
row,Structure (SMILES),growth inhibition call
1,COCCOC(=O)N1C(=O)[C@@]2(c3cc(C#CCC(C(=O)OC)C(=O)OC)ccc31)[C@H](c1ccc(OCCO)cc1)N1[C@H](c3ccccc3)[C@H](c3ccccc3)OC(=O)[C@H]1[C@@H]2C(=O)N1CCCCCCC1,inactive
2,CC(=O)OC[C@H]1O[C@H](n2ccc(=O)[nH]c2=O)[C@@H](OC(C)=O)[C@@H]1OC(C)=O,inactive
3,C[C@H](CO)N1C[C@H](C)[C@H](CN(C)C(=O)Nc2ccc(C(F)(F)F)cc2)Oc2c(NC(=O)C3CCCCC3)cccc2C1=O,inactive
4,C[C@@H]1CN([C@H](C)CO)S(=O)(=O)c2ccc(C#C[C@@H](C)O)cc2O[C@@H]1CN(C)C(=O)c1ccncc1,inactive
5,CC(C)[Si](C#CCCCC#N)(O[C@H](c1ccccc1)c1cn(Cc2cccc(Cl)c2)nn1)C(C)C,active
6,Cc1noc(C)c1S(=O)(=O)N(C)C[C@@H]1Oc2ccc(NC(=O)NC(C)C)cc2CC(=O)N([C@@H](C)CO)C[C@@H]1C,inactive
7,COc1ccc(NC(=O)Nc2ccc3c(c2)C(=O)N([C@H](C)CO)C[C@H](C)[C@@H](CN(C)S(=O)(=O)c2ccccc2)OCCCC[C@H](C)O3)cc1,inactive
8,C[C@@H]1CCCCO[C@H](CN(C)C(=O)Nc2cccc3ccccc23)[C@H](C)CN([C@@H](C)CO)C(=O)c2cc(NS(=O)(=O)c3ccc(Cl)cc3)ccc2O1,inactive
9,C[C@H](CO)N1C[C@H](C)[C@H](CN(C)Cc2ccc(Oc3ccccc3)cc2)Oc2ccc(NS(=O)(=O)c3ccc(F)cc3)cc2CC1=O,inactive
10,C[C@H](CO)N1C[C@H](C)[C@@H](CN(C)S(=O)(=O)c2cn(C)cn2)Oc2ccc(NC(=O)CCCN(C)C)cc2C1=O,inactive
11,CCCN(C)C[C@H]1OCCCC[C@@H](C)Oc2ccc(NC(=O)Nc3ccc(F)cc3)cc2C(=O)N([C@H](C)CO)C[C@@H]1C,inactive
12,c1n[nH]nc1SSc1cn[nH]n1,active
13,C[C@@H]1CN([C@H](C)CO)C(=O)c2cc(NS(=O)(=O)c3ccc(F)cc3)ccc2O[C@@H](C)CCCCO[C@H]1CN(C)C(=O)Nc1ccccc1,inactive
14,C[C@H]1CN([C@@H](C)CO)C(=O)c2cccc(NC(=O)C3CCCCC3)c2O[C@H]1CN(C)C(=O)Nc1ccc(C(F)(F)F)cc1,inactive
15,C[C@@H](Oc1ccccc1Cl)c1nc2ccc(Cl)cc2[nH]1,active
16,C[C@@H]1CN([C@H](C)CO)C(=O)Cc2cc(NC(=O)Nc3ccc4c(c3)OCO4)ccc2O[C@H]1CN(C)S(C)(=O)=O,inactive
